Screening data from PubChem BioAssay.
ELG1 genotox – genotoxicity induction in ELG1-luciferase HEK293T cells | HEK293T ELG1-luciferase reporter, luminescence, 16 h | 330,000 tested, 1.3% active | Potency, µM (series often up to 46 µM), for the others: at the top dose activity change, positive = activation, actives largely listed as activators | AID 504466; further: % of control where 0% means no effect; nearly all actives have a fitted effect of over 60% in size
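Step 1: seed 2,000 HEK293T ELG1-luciferase cells per well. Step 2: add compound or DMSO, incubate 16 hr at 37 °C. Step 3: ONE-Glo, 30 min at room temperature, read luminescence.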
FLuc modulator – inhibits or activates purified firefly luciferase, miR-21 counter-screen; P08659; purified FLuc, Km substrates, luminescence inhibition; Potency, µM (titrated, usually from 57.5 µM), for inactives: at the top dose activity change, negative = inhibition, hits mostly inhibitors; 360,000 tested, 6.9% active; AID 588342;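 further: plate controls were vehicle for no effect and reference inhibitor for full effect; nearly all actives have a fitted effect of over 55% in size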
Target sequence (P08659 whole entry, looked up): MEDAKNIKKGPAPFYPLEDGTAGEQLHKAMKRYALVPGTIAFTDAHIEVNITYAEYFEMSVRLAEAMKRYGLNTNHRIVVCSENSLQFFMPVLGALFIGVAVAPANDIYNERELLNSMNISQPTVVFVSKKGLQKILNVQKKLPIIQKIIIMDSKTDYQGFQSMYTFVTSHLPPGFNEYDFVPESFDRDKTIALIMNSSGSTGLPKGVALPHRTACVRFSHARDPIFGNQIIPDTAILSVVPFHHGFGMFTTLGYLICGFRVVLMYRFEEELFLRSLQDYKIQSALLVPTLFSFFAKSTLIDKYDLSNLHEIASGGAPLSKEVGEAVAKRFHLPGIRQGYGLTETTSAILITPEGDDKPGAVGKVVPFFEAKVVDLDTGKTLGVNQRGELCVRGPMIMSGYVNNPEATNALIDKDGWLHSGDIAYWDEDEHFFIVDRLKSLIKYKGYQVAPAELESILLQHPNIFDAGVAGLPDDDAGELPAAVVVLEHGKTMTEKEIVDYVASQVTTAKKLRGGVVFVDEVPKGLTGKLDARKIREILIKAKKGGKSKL
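Purified P. pyralis luciferase, 10 nM final, with Km-level 10 uM D-luciferin and 10 uM ATP in 50 mM Tris acetate pH 7.5, 10 mM Mg acetate, 0.01% Tween-20, 0.05% BSA; 6-point qHTS titration about 60 µM downward; luminescence read.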
SMN2 splice enh – enhancers of SMN2 splice variant expression | HEK293 SMN2-luciferase splicing reporter, luminescence, 30-36 h | Potency, µM (series often up to 46.1 µM), without a hit: at the highest dose activity change, positive = activation, usual class: activators | AID 1458 | 210,000 tested, 2.8% active; further: % of control where 0% means no effect; nearly all actives have a fitted effect of over 55% in size
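qHTS luciferase splicing reporter: luminescence rises when SMN2 exon 7 is included in transfected HEK293 cells. Compound exposure lasted 30-36 h at 37C, with 4.5 mM final sodium butyrate as control, followed by a ONE-Glo read.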
Rab9 prom act – activators of Rab9 promoter; Huh7 Rab9 promoter-luciferase reporter, luminescence, 24 h; Potency, µM (top dose mostly 9.22 µM), without a hit: at the highest dose activation, negative = inhibition, most hits filed as activators; 320,000 tested, 2.8% active; AID 485297; further: % of control where 0% means no effect; nearly all actives have a fitted effect of over 60% in size
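Luciferase signal after 10 min detection reagent at ambient indicates Rab9 promoter upregulation; stably transfected Huh7 cells were treated 24 h with compound in DMSO at 37 °C, 5% CO2.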
NPC1 promoter act – NPC1 promoter activation. Huh7 NPC1 promoter luciferase reporter, 24 h. 320,000 tested, 2.4% active. Potency, µM (titrated, usually from 9.22 µM), without a hit: top-dose activation, most hits filed as activators; further: % of control where 0% means no effect; nearly all actives have a fitted effect of over 60% in size
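Readout is luciferase luminescence, reflecting NPC1 promoter activation in stably transfected Huh7 cells after 24 h compound exposure at 37 °C in reduced-serum medium with 10% FBS.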
ELG1 DNA repair – ELG1-dependent DNA repair inhibition. HEK293T ELG1-luciferase reporter, luminescence, 16 h; DNA damage induced by 5-fluorouridine. Potency, µM (series often up to 46.1 µM), for inactives: top-dose activity change, negative = inhibition, actives largely listed as inhibitors. 330,000 tested, 2.3% active. AID 504467; further: on the % scale 0 is the no-effect control and ±100 the full control effect; nearly all actives have a fitted effect of over 55% in size
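Luminescence from the luciferase reporter, measured 30 min after ONE-Glo reagent at room temperature, was the read-out. Beforehand, 2,000 cells per well were exposed for 16 hr at 37 °C to 5-fluorouridine together with compound or vehicle.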
Starred values were filed as active, the others as inactive. Sampled rows, rich in hits. Any-hit rate of the full collection: about 9.3%. The call rests on the fitted dose curve; in most records, active means well fitted curve in the direction sought with a large enough effect; inconclusive means small, poorly fitted or top-dose-only effect, or another doubt; inactive means no such curve, though single readings can be large; an effect the other way counts as inactive or inconclusive. Potency means the concentration at half of the fitted maximal effect.

For Cn1ccnc1C(=O)c1cc(SCC(=O)NCc2ccccc2)nc2ccccc12 the results were ELG1 genotox -0.6%, FLuc modulator -12.3%, SMN2 splice enh -4.7%, Rab9 prom act -0.5%, NPC1 promoter act -14.6% and ELG1 DNA repair 8.2µM*.
Screening Cc1ccc(S(=O)(=O)NC(=O)c2ccccc2F)cc1 returned ELG1 genotox -8.0%, FLuc modulator 2.6%, Rab9 prom act 3.6%, NPC1 promoter act -0.4% and ELG1 DNA repair -3.7%.
For O=C(NCc1ccccc1)c1onc(CSc2ccccc2)c1C(=O)NCC1CC1 the results were ELG1 genotox -14.2%, FLuc modulator -4.3%, Rab9 prom act -6.0%, NPC1 promoter act -7.5% and ELG1 DNA repair 23.1µM*.
Screening Cc1ccc(CNC(=O)c2cccc(Nc3nc4ccccc4n4nnnc34)c2)cc1 returned FLuc modulator -11.7% and SMN2 splice enh -1.1%.
O=C(CN1C(=O)NC2(CCCC2)C1=O)NNC(=O)c1ccc(Br)cc1 was read as ELG1 genotox -7.0%, FLuc modulator -3.9%, Rab9 prom act -7.4%, NPC1 promoter act -2.2% and ELG1 DNA repair 7.3%.
Screening Nc1[nH]nc2c1NN(c1ccc(Cl)cc1Cl)N2 returned ELG1 genotox inconclusive, FLuc modulator 12µM*, SMN2 splice enh inconclusive, Rab9 prom act 29.7%, NPC1 promoter act inconclusive and ELG1 DNA repair inconclusive.
For O=C(NNC1=C(C(=O)C(F)(F)F)CCC1)c1ccccc1Cl the results were ELG1 genotox -2.5%, FLuc modulator 1.8%, SMN2 splice enh 9.6%, Rab9 prom act -14.6%, NPC1 promoter act -5.3% and ELG1 DNA repair inconclusive.
CCN(CC)CCCN(Cc1cc2cc(OC)c(OC)cc2[nH]c1=O)C(=O)Nc1ccccc1 was read as ELG1 genotox 13.6%, FLuc modulator -14.8%, SMN2 splice enh 11.4%, Rab9 prom act 0.1%, NPC1 promoter act 0.8% and ELG1 DNA repair inconclusive.
`COc1ccc(Cl)cc1NC(=O)CSc1cc(C)[nH]c(=O)n1` gave FLuc modulator 1.3%.
`Cc1ccc(CNC(=O)C2CCN(S(=O)(=O)N3CCCC3)CC2)cc1` gave ELG1 genotox 0.7%, FLuc modulator -1.9%, Rab9 prom act 0.0%, NPC1 promoter act -3.1% and ELG1 DNA repair -4.4%.
Cc1ccccc1C(=O)NNC(=S)NC(=O)c1ccccc1 was read as ELG1 genotox 0.3%, FLuc modulator -3.3%, SMN2 splice enh -44.2%, Rab9 prom act -2.3%, NPC1 promoter act -0.3% and ELG1 DNA repair 22.1%.
`O=C(Nc1ccc2c(c1)OCO2)c1ccc(Cl)s1` gave ELG1 genotox 2.59µM*, FLuc modulator 4.26µM*, SMN2 splice enh 7.08µM*, Rab9 prom act 2µM*, NPC1 promoter act 2.24µM* and ELG1 DNA repair inconclusive.
`Cc1ccccc1-n1c(=O)/c(=C\c2ccco2)s/c1=C(/C#N)C(=O)Nc1ccccc1` gave ELG1 genotox -12.7%, FLuc modulator 2.0%, SMN2 splice enh -1.6%, Rab9 prom act -2.9%, NPC1 promoter act 1.8% and ELG1 DNA repair 4.61µM*.
`Cc1nn(-c2ccccc2)c(C)c1/C=N/NC(=O)CSc1nnc(-c2ccccc2)n1-c1ccc(Cl)cc1` gave ELG1 genotox -5.3%, FLuc modulator -2.8%, SMN2 splice enh 1.0%, Rab9 prom act -1.5%, NPC1 promoter act 6.7% and ELG1 DNA repair inconclusive.
Screening Cc1cc(C(=O)NC2CCCc3c2cnn3-c2ccc(C)c(C)c2)nc(C)n1 (stereo unspecified) returned ELG1 genotox -8.2%, FLuc modulator -3.6%, Rab9 prom act 0.3%, NPC1 promoter act -1.2% and ELG1 DNA repair -14.9%.
